# In ChEMBL document CHEMBL3988442, “University of Dundee, Small-Polar-MMV Screening Library” (2021):
# For some of these results: Potency and affinity values are given separately.
# What was measured:
# Design in all cases: scale not given: direction of the effect not stated beside the values
# [1] = target: Protein translocase subunit SecA (Escherichia coli (strain K12)) (UniProt P10408); test: Assay to Identify E. coli SecA ATPase Inhibitors; type: functional; details: 30 µM
# [2] = target: T1, Ubiquitin-activating enzyme e1, putative (Leishmania donovani (strain BPK282A1)) (UniProt E9BSI1); test: Leishmania donovani Ubiquitin Activating Enzyme (LdE1); type: functional; details: 30 µM
# T1 sequence (whole entry): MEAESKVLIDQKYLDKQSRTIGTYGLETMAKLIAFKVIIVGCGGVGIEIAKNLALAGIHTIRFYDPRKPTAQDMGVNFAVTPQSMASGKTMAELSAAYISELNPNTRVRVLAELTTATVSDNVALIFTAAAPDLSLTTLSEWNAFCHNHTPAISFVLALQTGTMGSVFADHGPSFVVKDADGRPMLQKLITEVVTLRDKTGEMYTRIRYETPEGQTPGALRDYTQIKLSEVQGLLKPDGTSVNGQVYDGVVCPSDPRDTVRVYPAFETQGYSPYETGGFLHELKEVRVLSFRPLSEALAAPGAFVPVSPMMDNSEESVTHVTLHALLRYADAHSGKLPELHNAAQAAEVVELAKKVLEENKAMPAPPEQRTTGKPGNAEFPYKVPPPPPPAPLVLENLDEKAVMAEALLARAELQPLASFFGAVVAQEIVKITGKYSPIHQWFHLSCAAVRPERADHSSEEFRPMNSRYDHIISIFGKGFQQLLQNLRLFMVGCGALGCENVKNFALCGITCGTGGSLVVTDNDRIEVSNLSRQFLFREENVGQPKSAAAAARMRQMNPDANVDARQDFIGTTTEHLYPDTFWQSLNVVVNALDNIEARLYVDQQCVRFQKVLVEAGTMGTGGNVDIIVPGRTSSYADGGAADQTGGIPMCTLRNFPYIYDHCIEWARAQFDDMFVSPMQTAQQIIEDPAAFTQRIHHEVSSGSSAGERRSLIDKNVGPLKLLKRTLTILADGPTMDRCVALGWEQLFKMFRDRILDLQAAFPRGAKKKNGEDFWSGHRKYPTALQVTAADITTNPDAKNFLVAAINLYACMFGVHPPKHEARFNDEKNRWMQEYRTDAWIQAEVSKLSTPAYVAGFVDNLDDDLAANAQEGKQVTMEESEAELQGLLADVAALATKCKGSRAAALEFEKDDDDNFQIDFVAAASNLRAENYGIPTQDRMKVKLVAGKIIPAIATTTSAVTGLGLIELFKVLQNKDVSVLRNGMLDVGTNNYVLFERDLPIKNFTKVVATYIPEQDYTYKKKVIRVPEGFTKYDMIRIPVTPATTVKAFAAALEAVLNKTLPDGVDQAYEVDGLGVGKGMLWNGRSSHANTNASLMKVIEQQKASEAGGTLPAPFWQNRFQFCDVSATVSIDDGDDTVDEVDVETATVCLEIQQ
# [3] = target: AMP-activated protein kinase, AMPK (Homo sapiens) (UniProt P54646+O43741+P54619+Q9UGJ0+Q9Y478+Q13131+Q9UGI9); test: AMP-dependent Kinase enzyme assay. An in vitro enzyme assay that detects ADP turnover that is directly proportional to AMPK activity. This uses naive AMPK that is activated during the assay with MK-8722; type: functional; details: 30 µM
# [4] = target: Sialic acid-binding Ig-like lectin 9 (Homo sapiens) (UniProt Q9Y336); test: Hs-Siglec9 ALPHAscreen SOP 20170721; details: 10 µM
# [5] = system: Trypanosoma cruzi; test: Trypanosoma cruzi phosphomannomutase and mannose-1-phosphate guanylyltransferase assay; type: functional; details: 10 µM
# [6] = target: T2, Arginase-2, mitochondrial (Homo sapiens) (UniProt P78540); test: in vitro enzyme assay to detect the production of urea directly proportional to the activity of Arginase II; type: functional; details: 33.3 µM; note: in the data most compounds retested in dose-response had high values
# T2 sequence (whole entry): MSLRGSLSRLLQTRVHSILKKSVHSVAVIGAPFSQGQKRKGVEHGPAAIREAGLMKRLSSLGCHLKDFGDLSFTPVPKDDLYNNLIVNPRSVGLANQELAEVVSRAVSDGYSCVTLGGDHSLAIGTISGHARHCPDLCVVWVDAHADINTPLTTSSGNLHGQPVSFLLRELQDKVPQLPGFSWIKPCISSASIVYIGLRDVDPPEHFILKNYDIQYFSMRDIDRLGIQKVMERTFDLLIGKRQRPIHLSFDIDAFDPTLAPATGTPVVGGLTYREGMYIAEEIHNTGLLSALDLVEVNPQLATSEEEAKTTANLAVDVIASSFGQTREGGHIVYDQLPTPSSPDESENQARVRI
# [7] = target: T3, Proteasome subunit beta (Trypanosoma cruzi) (UniProt O96673); test: Trypanosoma cruzi proteasome chymotrypsin-like activity (TcProtChymo) assay.; note: in the data most compounds retested in dose-response had high values; type: functional; details: 9.37 µM
# T3 sequence (whole entry): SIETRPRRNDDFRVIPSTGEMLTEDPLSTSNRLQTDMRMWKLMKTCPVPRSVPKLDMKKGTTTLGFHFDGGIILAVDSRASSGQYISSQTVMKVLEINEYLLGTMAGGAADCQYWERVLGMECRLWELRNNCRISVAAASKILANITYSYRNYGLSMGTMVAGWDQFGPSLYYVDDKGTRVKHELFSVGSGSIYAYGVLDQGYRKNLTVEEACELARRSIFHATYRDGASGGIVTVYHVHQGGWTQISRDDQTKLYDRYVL
# [8] = species: Homo sapiens; test: To identify inhibition of the IFN signalling (Jak-Stat) pathway via expression of an eGFP reporter gene under the control of an IFN-stimulated response element (ISRE) containing MxA promoter.; type: functional; details: 30 µM
# [9] = target: T4, Tyrosyl-tRNA synthetase, putative (Trypanosoma cruzi (strain CL Brener)) (UniProt Q4DSP6); test: Trypanosoma cruzi tyrosyl tRNA synthetase (TcYRS) _High Tyrosine SOP; type: functional; details: 30 µM; note: in the data most compounds retested in dose-response had high values
# T4 sequence (whole entry): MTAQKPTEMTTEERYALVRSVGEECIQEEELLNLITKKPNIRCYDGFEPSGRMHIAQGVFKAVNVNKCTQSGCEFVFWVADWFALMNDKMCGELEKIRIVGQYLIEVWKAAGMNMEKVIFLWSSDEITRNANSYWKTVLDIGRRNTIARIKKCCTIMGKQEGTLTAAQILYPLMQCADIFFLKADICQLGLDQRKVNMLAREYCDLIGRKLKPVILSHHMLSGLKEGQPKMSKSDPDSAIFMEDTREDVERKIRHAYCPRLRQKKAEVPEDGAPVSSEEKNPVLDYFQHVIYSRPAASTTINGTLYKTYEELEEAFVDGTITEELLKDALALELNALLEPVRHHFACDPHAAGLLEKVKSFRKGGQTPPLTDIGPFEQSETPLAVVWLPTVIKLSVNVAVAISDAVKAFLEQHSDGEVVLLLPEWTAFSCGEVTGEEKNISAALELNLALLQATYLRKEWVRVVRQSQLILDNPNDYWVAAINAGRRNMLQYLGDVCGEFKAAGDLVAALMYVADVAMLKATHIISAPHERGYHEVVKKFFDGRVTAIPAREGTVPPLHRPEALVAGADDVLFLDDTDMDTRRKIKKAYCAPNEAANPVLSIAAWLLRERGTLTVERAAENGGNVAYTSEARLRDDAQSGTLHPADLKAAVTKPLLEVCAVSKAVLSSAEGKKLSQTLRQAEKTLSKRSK
# [10] = target: T4, Tyrosyl-tRNA synthetase, putative (Trypanosoma cruzi (strain CL Brener)); test: Trypanosoma cruzi tyrosyl tRNA synthetase (TcYRS) SOP; type: functional; details: 30 µM
# [11] = target: Chromo domain-containing protein 1 (Saccharomyces cerevisiae (strain ATCC 204508 / S288c) (Baker's yeast)) (UniProt P32657); test: ScCHD-1 Enzyme Inhibition Assay; type: functional; details: 30 µM; note: in the data most compounds retested in dose-response had high values
# Chain of Chromo domain-containing protein 1 (Saccharomyces cerevisiae (strain ATCC 204508 / S288c) (Baker's yeast)) (P32657 whole entry, the tested form may be a part): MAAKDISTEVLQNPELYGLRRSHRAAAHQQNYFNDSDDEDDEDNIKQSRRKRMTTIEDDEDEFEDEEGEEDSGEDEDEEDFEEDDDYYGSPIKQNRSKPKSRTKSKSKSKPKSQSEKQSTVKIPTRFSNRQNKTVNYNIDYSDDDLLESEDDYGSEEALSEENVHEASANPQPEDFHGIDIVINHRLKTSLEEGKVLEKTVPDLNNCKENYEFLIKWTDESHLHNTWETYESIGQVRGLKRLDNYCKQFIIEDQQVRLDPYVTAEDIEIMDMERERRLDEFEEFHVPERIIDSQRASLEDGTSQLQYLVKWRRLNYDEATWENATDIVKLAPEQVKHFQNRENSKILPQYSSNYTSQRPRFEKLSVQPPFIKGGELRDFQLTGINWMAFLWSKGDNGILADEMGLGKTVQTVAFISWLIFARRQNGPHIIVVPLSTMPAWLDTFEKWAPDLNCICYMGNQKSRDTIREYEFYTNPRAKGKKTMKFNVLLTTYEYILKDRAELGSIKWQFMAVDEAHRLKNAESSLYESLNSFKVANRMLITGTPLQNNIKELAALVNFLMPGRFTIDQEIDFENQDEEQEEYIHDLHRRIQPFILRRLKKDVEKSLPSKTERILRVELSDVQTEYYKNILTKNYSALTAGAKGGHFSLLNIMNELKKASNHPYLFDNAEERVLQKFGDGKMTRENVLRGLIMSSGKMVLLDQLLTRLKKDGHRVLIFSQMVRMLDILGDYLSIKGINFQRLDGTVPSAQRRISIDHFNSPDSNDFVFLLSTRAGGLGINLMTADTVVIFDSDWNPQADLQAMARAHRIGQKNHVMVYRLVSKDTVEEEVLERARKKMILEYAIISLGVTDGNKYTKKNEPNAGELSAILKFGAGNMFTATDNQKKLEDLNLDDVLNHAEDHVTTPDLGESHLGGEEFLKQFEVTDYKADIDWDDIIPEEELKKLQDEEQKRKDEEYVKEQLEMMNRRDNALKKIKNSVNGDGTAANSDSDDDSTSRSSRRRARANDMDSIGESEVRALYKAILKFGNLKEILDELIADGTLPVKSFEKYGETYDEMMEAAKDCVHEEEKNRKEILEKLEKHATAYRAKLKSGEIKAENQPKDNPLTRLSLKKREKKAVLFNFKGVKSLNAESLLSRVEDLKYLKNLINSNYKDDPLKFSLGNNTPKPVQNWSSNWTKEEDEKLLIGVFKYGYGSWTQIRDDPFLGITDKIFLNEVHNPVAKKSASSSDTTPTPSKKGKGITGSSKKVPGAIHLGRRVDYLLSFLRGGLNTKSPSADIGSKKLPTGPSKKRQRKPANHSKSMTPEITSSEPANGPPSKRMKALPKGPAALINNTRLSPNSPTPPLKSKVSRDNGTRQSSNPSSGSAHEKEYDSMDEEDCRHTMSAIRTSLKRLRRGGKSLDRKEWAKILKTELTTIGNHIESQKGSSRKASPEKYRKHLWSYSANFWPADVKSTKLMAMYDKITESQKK
# Chain of Protein translocase subunit SecA (Escherichia coli (strain K12)) (P10408 whole entry): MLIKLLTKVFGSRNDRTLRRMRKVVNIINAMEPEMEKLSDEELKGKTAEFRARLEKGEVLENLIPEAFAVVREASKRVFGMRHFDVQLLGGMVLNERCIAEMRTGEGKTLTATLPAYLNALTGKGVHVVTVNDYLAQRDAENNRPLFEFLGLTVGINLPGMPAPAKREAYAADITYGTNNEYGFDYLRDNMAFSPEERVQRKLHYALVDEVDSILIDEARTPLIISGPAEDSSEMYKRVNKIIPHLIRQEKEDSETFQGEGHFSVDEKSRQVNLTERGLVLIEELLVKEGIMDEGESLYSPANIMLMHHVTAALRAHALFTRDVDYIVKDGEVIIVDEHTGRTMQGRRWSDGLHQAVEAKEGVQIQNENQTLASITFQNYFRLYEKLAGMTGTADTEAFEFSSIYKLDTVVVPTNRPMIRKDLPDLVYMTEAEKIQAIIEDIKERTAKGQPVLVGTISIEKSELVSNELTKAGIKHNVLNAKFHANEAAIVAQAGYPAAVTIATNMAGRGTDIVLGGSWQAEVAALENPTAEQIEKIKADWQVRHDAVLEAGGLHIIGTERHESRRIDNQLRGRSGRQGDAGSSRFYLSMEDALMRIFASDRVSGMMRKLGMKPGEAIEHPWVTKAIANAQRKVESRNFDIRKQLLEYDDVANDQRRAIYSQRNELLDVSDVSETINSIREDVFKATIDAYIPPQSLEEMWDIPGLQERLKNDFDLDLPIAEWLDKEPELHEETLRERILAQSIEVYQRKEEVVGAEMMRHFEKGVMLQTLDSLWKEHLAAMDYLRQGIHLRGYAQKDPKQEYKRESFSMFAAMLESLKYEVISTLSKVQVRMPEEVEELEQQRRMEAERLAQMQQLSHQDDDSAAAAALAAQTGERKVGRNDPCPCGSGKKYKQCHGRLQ
# Chain of Sialic acid-binding Ig-like lectin 9 (Homo sapiens) (Q9Y336 whole entry): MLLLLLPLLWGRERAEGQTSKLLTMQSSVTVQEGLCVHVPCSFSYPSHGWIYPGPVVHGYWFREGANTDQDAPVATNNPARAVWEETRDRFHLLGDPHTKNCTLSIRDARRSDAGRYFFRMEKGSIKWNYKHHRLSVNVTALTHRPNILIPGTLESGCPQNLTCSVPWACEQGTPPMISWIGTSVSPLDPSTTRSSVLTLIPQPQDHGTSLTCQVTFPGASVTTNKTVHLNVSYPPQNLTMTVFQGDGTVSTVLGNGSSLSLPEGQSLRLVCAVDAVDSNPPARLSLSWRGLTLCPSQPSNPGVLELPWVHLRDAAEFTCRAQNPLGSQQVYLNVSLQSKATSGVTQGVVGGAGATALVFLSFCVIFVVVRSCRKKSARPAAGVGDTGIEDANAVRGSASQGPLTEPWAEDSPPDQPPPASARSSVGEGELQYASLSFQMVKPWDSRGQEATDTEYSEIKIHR
smiles,measurement,setting,value
Clc1ccccc1CN1CCc2nc(C3CCCCN3)ncc2C1 (stereo not drawn),Percent Effect,[1],-3.32%
same,Percent Effect,[2],-8%
same,Percent Effect,[3],4.19%
same,Percent Effect,[4],5.09%
same,Percent Effect,[5],8.46%
same,Percent Effect,[6],-1.17%
same,Percent Effect,[7],5.55%
same,Percent Effect,[8],-13.2%
same,Percent Effect,[9],5.32%
same,Percent Effect,[10],3.85%
same,Percent Effect,[11],-2.09%
Cc1nc(C)n(CC2CCCN(c3ncnc4sccc34)C2)n1 (stereo not drawn),Percent Effect,[1],-2.59%
same,Percent Effect,[2],13.5%
same,Percent Effect,[3],-5.88%
same,Percent Effect,[4],-5.07%
same,Percent Effect,[5],-6.32%
same,Percent Effect,[6],0.401%
same,Percent Effect,[7],9.91%
same,Percent Effect,[8],65.9%
same,Percent Effect,[9],6.4%
same,Percent Effect,[10],16.1%
same,Percent Effect,[11],-6.06%
Cc1nc(C)n(C2CCCN(C(=O)Cc3n[nH]c4ccccc34)C2)n1 (stereo not drawn),Percent Effect,[1],-5.17%
same,Percent Effect,[2],-2.6%
same,Percent Effect,[3],5.72%
same,Percent Effect,[4],7.39%
same,Percent Effect,[5],1.69%
same,Percent Effect,[6],-7.47%
same,Percent Effect,[7],4.56%
same,Percent Effect,[8],5.91%
same,Percent Effect,[9],5.83%
same,Percent Effect,[10],14.6%
same,Percent Effect,[11],-7.79%
Cc1cnn(CCNCc2ccccc2C#N)c1,Percent Effect,[1],-7.98%
same,Percent Effect,[2],5.41%
same,Percent Effect,[3],-2.49%
same,Percent Effect,[4],6.11%
same,Percent Effect,[5],-5.11%
same,Percent Effect,[6],-0.554%
same,Percent Effect,[7],5.21%
same,Percent Effect,[8],14.9%
same,Percent Effect,[9],-1.98%
same,Percent Effect,[10],-1.22%
same,Percent Effect,[11],1.22%
CNS(=O)(=O)c1ccc(C(=O)N2CCCC2c2cnn(C)c2)o1 (stereo not drawn),Percent Effect,[1],-2.43%
same,Percent Effect,[2],7.89%
same,Percent Effect,[3],-0.508%
same,Percent Effect,[4],-1.15%
same,Percent Effect,[5],8.12%
same,Percent Effect,[6],0.719%
same,Percent Effect,[7],-0.761%
same,Percent Effect,[8],1.2%
same,Percent Effect,[9],1.48%
same,Percent Effect,[10],6.17%
same,Percent Effect,[11],-6.23%
c1coc(CN2CCCC3(COCCN(Cc4c[nH]nn4)C3)C2)c1 (stereo not drawn),Percent Effect,[1],-3.44%
same,Percent Effect,[2],8%
same,Percent Effect,[3],2.62%
same,Percent Effect,[4],8.5%
same,Percent Effect,[5],-0.193%
same,Percent Effect,[6],-23.1%
same,Percent Effect,[7],10.9%
same,Percent Effect,[8],-4.99%
same,Percent Effect,[9],7.29%
same,Percent Effect,[10],10%
same,Percent Effect,[11],-7.03%
CC(C)(C)c1n[nH]cc1CN1CCc2nc3ccsc3c(=O)n2CC1,Percent Effect,[1],-2.34%
same,Percent Effect,[2],25.7%
same,Percent Effect,[3],7.24%
same,Percent Effect,[4],-3.97%
same,Percent Effect,[5],2.96%
same,Percent Effect,[6],-7.19%
same,Percent Effect,[7],18.7%
same,Percent Effect,[8],43.3%
same,Percent Effect,[9],-1.07%
same,Percent Effect,[10],3.9%
same,Percent Effect,[11],-5.96%
CCN1CCOC(CNCc2ccccn2)C1 (stereo not drawn),Percent Effect,[1],-1.35%
same,Percent Effect,[2],0%
same,Percent Effect,[3],-15.7%
same,Percent Effect,[4],4.04%
same,Percent Effect,[5],7.19%
same,Percent Effect,[6],1.8%
same,Percent Effect,[7],-3.64%
same,Percent Effect,[8],-4.24%
same,Percent Effect,[9],8.37%
same,Percent Effect,[10],16.1%
same,Percent Effect,[11],-1.88%
